Screening data: PubChem BioAssay, National Center for Advancing Translational Sciences (NCATS)
D1 antagonist: antagonists of human D1 dopamine receptor. P21728. HEK293 TREx D1 cells, calcium flux, dopamine EC80; hits give low values. activity change, negative = inhibition, % at 10 µM. 3.2% of 360,000 active; in the data active means activity change below about -30%
Target sequence (P21728 whole entry, looked up): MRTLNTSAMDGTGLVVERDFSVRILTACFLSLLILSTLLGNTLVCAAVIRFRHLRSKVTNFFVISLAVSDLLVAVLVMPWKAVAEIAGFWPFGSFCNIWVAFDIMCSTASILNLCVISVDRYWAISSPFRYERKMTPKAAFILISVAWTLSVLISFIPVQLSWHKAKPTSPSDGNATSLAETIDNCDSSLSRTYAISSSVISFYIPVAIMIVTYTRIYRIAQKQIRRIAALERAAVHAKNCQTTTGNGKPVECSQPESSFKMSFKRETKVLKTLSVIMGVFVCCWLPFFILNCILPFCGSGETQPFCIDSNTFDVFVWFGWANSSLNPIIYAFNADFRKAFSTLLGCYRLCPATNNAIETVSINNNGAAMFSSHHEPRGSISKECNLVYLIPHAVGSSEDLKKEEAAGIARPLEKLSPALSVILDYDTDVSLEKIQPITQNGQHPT
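Tetracycline-induced HEK293 Trex D1 cells, force-coupled to calcium, dye-loaded; compounds added and read 180 s, then EC80 dopamine added and calcium flux tracked kinetically another 180 s.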
D1 potentiator: enhances dopamine response at the human D1 receptor; AID 504651; potentiation, % at 10 µM; 0.036% of 360,000 active; HEK293 TREx D1 cells, calcium flux, dopamine EC20 potentiation; in the data active means potentiation above about 30%
TRHR agonist: TRH receptor (human) agonism; P34981; TRHR cells, calcium flux fluo-8, FDSS agonist mode; 0.18% of 360,000 active; activation, % at 2 µM
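Fluo-8-loaded TRHR cells; 10 s baseline, compound added, kinetic Ca2+ fluorescence read 1/s, agonist mode.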
LDHA block: LDHA (human) enzyme inhibition. P00338. purified LDHA, NADH/diaphorase-resazurin fluorescence; hits give low values. activity change, % (values are at about 110 or 230 µM). 0.15% of 480,000 active; in the data active means activity change below about -30%
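Enzyme activity of human lactate dehydrogenase 5 (2 nM; 0.06 mM NADH, 0.2 mM pyruvate, 5 min, RT) is measured via a resazurin/diaphorase fluorescence readout of residual NADH.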
TRHR PAM: allosteric enhancers of human TRH receptor. P34981. TRHR cells, fluo-8 calcium fluorescence, EC20 TRH enhancement. enhancement, % at 2 µM. 0.66% of 360,000 active; in the data active means enhancement above about 30%
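TRHR-expressing cells loaded with fluo-8 calcium dye were read kinetically (ex 480/em 530) during compound addition, then stimulated with an EC20 of TRH (10 nM final). Enhancement of the Gq-mediated intracellular calcium response was scored.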
D1 agonist: human D1 receptor agonism; HEK293 T-REx D1 cells, calcium flux, agonist mode; activation, % at 2 µM; 1% of 360,000 active; P21728
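Tetracycline-induced HEK293 TREx D1 cells, force-coupled to calcium signalling, were dye-loaded with a no-wash calcium kit. Compound was pin-added after a 10 s baseline. Fluorescence was read kinetically at 1 cycle/s for 180 s, with calcium rises flagged as agonism.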
Large screens that a line does not name were inactive. Sampled rows, rich in hits. Any-hit rate of the full collection: about 3.6%. Unless noted, no stated cut-off is given here; in the data, active means activation above about 30%; inactive means the rest.

CCOc1ccc(CC(=O)N/N=C(\C)c2cccnc2)cc1	D1 antagonist -36
COc1cccc2cc(C(=O)N3CC(C)OC(C)C3)c(=O)oc12 (stereo not given)	none
Cc1ccc(-c2cc3nc(-c4ccccc4)cc(N)n3n2)cc1	none
O=C(Cc1cccc(C(F)(F)F)c1)Nc1cccc(S(=O)(=O)N2CCCC2)c1	D1 antagonist -41
O=C(O)C(=O)/C(=C\c1cccc2ccccc12)c1ccc2ccccc2n1	D1 agonist 31
C=CCc1ccc(-c2ccc(OCCCCCCCCCC)c(F)c2)nc1	none (no result: D1 antagonist, D1 potentiator, TRHR agonist, TRHR PAM, D1 agonist)
COc1ccccc1C(=O)Nc1cccc(C(=O)OCc2cc(=O)n3cc(C)sc3n2)c1	D1 antagonist -31
Cc1ccc(Cn2ccc(NC(=O)CCSc3nc(-c4ccco4)cc(C(F)(F)F)n3)n2)cc1	TRHR PAM 39
CC(C)(C)c1ccc(C2CC2C(=O)NN)cc1 (stereo not given)	none (no result: D1 antagonist, D1 potentiator, TRHR agonist, TRHR PAM, D1 agonist)
CSc1nn(Cc2cccc(F)c2)c(N(C(C)=O)C(C)=O)c1S(=O)(=O)c1ccccc1	LDHA block -32
CCC(C)c1ccc(NC(=S)NC2CCN(Cc3ccccc3)CC2)cc1 (stereo not given)	none
COc1cccc(CNC(=O)c2ccc(CS(=O)Cc3ccc(Cl)cc3)o2)c1 (stereo not given)	none
Cc1ccc(-c2nnn(CC(=O)N(c3ccccc3F)C(CC(C)C)C(=O)NCC3CCCO3)n2)cc1 (stereo not given)	D1 antagonist -38
O=C(COc1ccccc1)NNC(=S)NC(=O)c1ccccc1	none
CCC(C)C(NC(=O)OCc1ccccc1)C(=O)NC(Cc1ccc(O)cc1)C(=O)OC (stereo not given)	D1 agonist 62
COc1ccc(Cc2nc3c4cnn(-c5cccc(F)c5)c4ncn3n2)cc1	none
CCCCOP(=O)(OCCCC)C(O)c1ccc(N(C)C)cc1 (stereo not given)	D1 antagonist -37
Cc1nn(C)c(Oc2cccc(Cl)c2)c1C#N	none
Cc1oc(C)c(C(=O)O)c1COc1ccc(C(=O)O)cc1	none
CSc1ccc(/C=C/c2nc3ccccc3n2S(=O)(=O)c2ccc(Br)cc2)cc1	D1 antagonist -30
COC(=O)Cn1nc(-c2ccc(C)cc2)c2ccccc2c1=O	D1 antagonist -75
CCc1ccc(-c2noc(CSc3nnc(C4COc5ccccc5O4)o3)n2)cc1 (stereo not given)	none (no result: D1 antagonist, D1 potentiator, TRHR agonist, TRHR PAM, D1 agonist)
COc1ccc(OC)c(C2(O)CSC(=Nc3cccnc3)N2Cc2ccco2)c1 (stereo not given)	none (no result: D1 antagonist)
O=C(CN1CCCCCCC1)N/N=C/c1ccccc1F	D1 antagonist -39
Cc1ccc(C(=O)OCC(=O)NC2CCS(=O)(=O)C2)c(C)c1 (stereo not given)	none (no result: D1 antagonist, D1 potentiator, TRHR agonist, TRHR PAM, D1 agonist)
COCc1ccc(C(=O)N2CCCC(C(=O)c3ccc(SC)cc3)C2)s1 (stereo not given)	D1 antagonist -36
Cc1ccc(C(=O)Nc2cccc3cnccc23)cc1S(=O)(=O)N1CCCC1	none (no result: D1 antagonist, D1 potentiator, TRHR agonist, TRHR PAM, D1 agonist)
CC(=O)Nc1ccc(NC(=O)C2CCCN2S(=O)(=O)c2cccc3nsnc23)cc1 (stereo not given)	none
CC(=O)Nc1ccc(Nc2nnc(-c3ccc(C)c(S(=O)(=O)NCCO)c3)c3ccccc23)cc1	none
COc1ccc2c(=O)c(-c3cnn(-c4ccccc4)c3)c(C)oc2c1	none
CN1CCN(CCOc2cccc(Cl)c2)CC1	none
CC1CCCC(NC(=O)C2CCCN2S(=O)(=O)c2cccc3nsnc23)C1C (stereo not given)	TRHR PAM 36 (no result: D1 potentiator)
CN(C)c1ccc(NC(=O)CCSc2nc(-c3ccco3)cc(C(F)(F)F)n2)cc1	D1 antagonist -33
C=CC[n+]1c(-c2ccc(C)cc2)csc1Nc1ccc(NC(C)=O)cc1	D1 antagonist -47
CCCCN(CCCNC(=O)C1CCN(S(=O)(=O)N2CCOCC2)CC1)c1ccccc1	D1 antagonist -35
CCc1nnc(NS(=O)(=O)c2ccc(NC(=S)NC(=O)c3ccc(Br)cc3)cc2)s1	TRHR PAM 35
Cc1ccc(S(=O)(=O)Nc2nc3ccccc3nc2Nc2ccc(C(=O)O)cc2)c(C)c1	none (no result: D1 antagonist, D1 potentiator, TRHR agonist, TRHR PAM, D1 agonist)
NNc1nc(Nc2ccccc2)nc(Nc2ccccc2)n1	D1 antagonist -30
Cc1cc(=O)oc2cc(OCC(=O)Nc3ccc(CCO)cc3)ccc12	none (no result: D1 antagonist, D1 potentiator, TRHR agonist, TRHR PAM, D1 agonist)
Cc1cccc(C(=O)NC(=S)NNC(=O)COc2c(C)cccc2C)c1	D1 agonist 137
Cc1ccc2[nH]c(=O)c(-c3noc(CCCC(=O)NCC(C)C)n3)cc2c1	none (no result: D1 antagonist, D1 potentiator, TRHR agonist, TRHR PAM, D1 agonist)
COc1ccc(CN2CCN(C(=O)c3cc4c(s3)CCC4)CC2)cc1	none (no result: D1 antagonist, D1 potentiator, TRHR agonist, TRHR PAM, D1 agonist)
